Laboratory results as given in paper PMC7819943, “Rice protein-binding microarrays: a tool to detect cis-acting elements near promoter regions in rice”.
The full ranking holds about 68,000 sequences; the median of “fluorescence intensity (a.u.)” is about 9,100, and the highest 2% start at about 16,000. The sample as a whole holds a higher share of the highest values than the screen did.

molecular target: OsWRKY34 (Oryza sativa, UniProt Q0JBA9 1-250); assay: protein-binding microarray (RPBM); PBS, 2% BSA, 51.3 ng/ul salmon testes DNA, 50 uM zinc acetate, 200 nM TF, 25 C, 1 h; high values mean tight binding; settings: protein: recombinant; tags: N-terminal polyhistidine and DsRed monomer fusion (pET32a); label: CyDye5-dUTP incorporated in the synthesized complementary strand; 3' TTTTT single-stranded linker to array surface; dsDNA, one strand shown
Method in brief: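 Binding signal is defined as the fluorescence intensity of each feature in arbitrary units, read on an Axon 4000B scanner. Transcription factors with N-terminal polyhistidine and DsRed fusions came from E. coli BL21-CodonPlus and were purified on Ni–NTA. They were incubated at 200 nM for 1 h at 25 °C on a custom Agilent array that had been made double-stranded with Cy5-dUTP, with 50 µM zinc acetate present, and the array was washed.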

OsWRKY34, sequence (Q0JBA9 entry or part of it): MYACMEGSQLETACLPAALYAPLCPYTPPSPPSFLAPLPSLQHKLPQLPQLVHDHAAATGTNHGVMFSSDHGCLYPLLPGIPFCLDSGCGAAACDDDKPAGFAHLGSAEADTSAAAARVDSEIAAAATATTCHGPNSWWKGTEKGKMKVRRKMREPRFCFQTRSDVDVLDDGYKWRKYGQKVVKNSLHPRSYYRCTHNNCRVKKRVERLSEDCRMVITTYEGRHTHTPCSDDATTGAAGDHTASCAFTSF

Row | Sequence | binding signal
1 | TCCTCCTGTCTCTGCCTCTGCTCGGCTAGTCTAGTGTACTCGGAGTCACCTAGTGCAG | 8810 fluorescence intensity (a.u.)
2 | AAAATTTTATTTTTCATGTGTGGCTTATTGTCCTTTTTTGCGGAGTCACCTAGTGCAG | 9470 fluorescence intensity (a.u.)
3 | CGGGCGGATGAGGGGCGGCGATGGGCGGGCAAGGGGCGTGCGGAGTCACCTAGTGCAG | 12500 fluorescence intensity (a.u.)
4 | ACGGTTGTGTATTTCATAGTAGGGTGTAAATGTACGCTGACGGAGTCACCTAGTGCAG | 8030 fluorescence intensity (a.u.)
5 | TTTTTTTATTTTTTTTGAAATATTTTTTGTTGGGTTTTTTCGGAGTCACCTAGTGCAG | 13100 fluorescence intensity (a.u.)
6 | GGATATCCGGTTTTGTGGTTGGGTGACGATTTTGTAATTCCGGAGTCACCTAGTGCAG | 9010 fluorescence intensity (a.u.)
7 | TCCATCGCGCGTCGTCTCCACCTTTGTTGCTTGTGCCACCCGGAGTCACCTAGTGCAG | 10200 fluorescence intensity (a.u.)
8 | CCCATCGCATCTTTCCCACTCGCCCCACGCCCGCACGTCTCGGAGTCACCTAGTGCAG | 18800 fluorescence intensity (a.u.)
9 | GTTACATTCTTGTTCAGTCCTCACTACTCATCCCTACAATCGGAGTCACCTAGTGCAG | 11500 fluorescence intensity (a.u.)
10 | CCCGCTGGTGCACTTCAACGCTACTCCTCTTCGCCGCCAACGGAGTCACCTAGTGCAG | 9270 fluorescence intensity (a.u.)
11 | ACCATTATTCTGTTGTCAACTGCATGCCGCAACAAACTGACGGAGTCACCTAGTGCAG | 8420 fluorescence intensity (a.u.)
12 | ATTTTACCAGTCTTGGAGATTTTAATCTTGTATAGTTTTCCGGAGTCACCTAGTGCAG | 9110 fluorescence intensity (a.u.)
13 | ATCGAATGGTTGGTTCGGTTTGGTTTTGATTGATCGATATCGGAGTCACCTAGTGCAG | 22300 fluorescence intensity (a.u.)
14 | CTCTGTGTTGTTTTTGGCATGTGTTTGATATTTGGAGTTCCGGAGTCACCTAGTGCAG | 16600 fluorescence intensity (a.u.)
15 | ATGGCCGCTGTCTTATGTCGTCTCGTTCAAATAAAATCTCCGGAGTCACCTAGTGCAG | 8370 fluorescence intensity (a.u.)
16 | CGGGCGATTCTAGGGTTATGGTTAGGGTTTTTTTTATTTTCGGAGTCACCTAGTGCAG | 14500 fluorescence intensity (a.u.)
17 | GGTGACCATTCCTAGTTTCCTACCCCTCATGTTTTTCTTTCGGAGTCACCTAGTGCAG | 17000 fluorescence intensity (a.u.)
18 | CTTTTTTTTGGTTTGCCGTGTGGTGGGTTTCGGGTCCGCGCGGAGTCACCTAGTGCAG | 14500 fluorescence intensity (a.u.)
19 | TTGGCGAGCGAGCTGTGTGGTGGTGGTGGTGGGTGAGTGGCGGAGTCACCTAGTGCAG | 13600 fluorescence intensity (a.u.)
20 | ATTTAGAGTTGACTTTGGTTTATTTTTCATTGAAGTTTATCGGAGTCACCTAGTGCAG | 9450 fluorescence intensity (a.u.)
21 | GACACTAATGTGTGTGAAGGGGAGATTGTTGAATGGTTCCCGGAGTCACCTAGTGCAG | 65200 fluorescence intensity (a.u.)
22 | CGTCCAGTCCGCTCCCTCCCTCATTCATTCGGTTCGGTAACGGAGTCACCTAGTGCAG | 8870 fluorescence intensity (a.u.)

Row | Sequence | binding signal
23 | CGTTGACTTTTTTAAATATATAATTATTAATTTTTTTTCTCGGAGTCACCTAGTGCAG | 23900 fluorescence intensity (a.u.)
24 | GTTTAGTTGATTTCAGGGCCAGTTCTTGTGGGGTTTTCAACGGAGTCACCTAGTGCAG | 8490 fluorescence intensity (a.u.)
25 | AAAAAAATCTCGTTGTTACTGTCTATAGATCACTATATTACGGAGTCACCTAGTGCAG | 8570 fluorescence intensity (a.u.)
26 | CTATGATTGGTCAAGTGCTGTTGCTATTTCTCTGCTGATACGGAGTCACCTAGTGCAG | 10200 fluorescence intensity (a.u.)
27 | TGCACCTGTTTGGCTTAGTACCAGTGCGCTACTGGTTTCACGGAGTCACCTAGTGCAG | 9680 fluorescence intensity (a.u.)
28 | GTCGCTTGTCGTTGTTGCCCTGAACTGTTGGTGCTGGTTCCGGAGTCACCTAGTGCAG | 9320 fluorescence intensity (a.u.)
29 | TTTGGGGATTTCTTTCTTATTTTTCTTTCCCTTTTTTTCCCGGAGTCACCTAGTGCAG | 10900 fluorescence intensity (a.u.)
30 | AGTTTCGAAATATTTGACGCCGTTGACTTTTTATCAAATGCGGAGTCACCTAGTGCAG | 28300 fluorescence intensity (a.u.)
31 | GTGCCACTCTGTCTCTTCCGTCCATAGCGCCGTCGTCTTCCGGAGTCACCTAGTGCAG | 17300 fluorescence intensity (a.u.)
32 | ATGTTGTCGTGTATCATTTGTTTTTCTTATGTTATTTTCTCGGAGTCACCTAGTGCAG | 10700 fluorescence intensity (a.u.)
33 | CGCGCCCTCCTCCGCCGCCGCTCGCCGCCGTTCGTCTCCGCGGAGTCACCTAGTGCAG | 9840 fluorescence intensity (a.u.)
34 | GTCCCGGGCACCGACCACGATCCGTTCCCGCCACACAAACCGGAGTCACCTAGTGCAG | 8080 fluorescence intensity (a.u.)
35 | GTTTCCATAGCATTACACTTTTGTAACTATTATTGTTTTGCGGAGTCACCTAGTGCAG | 9760 fluorescence intensity (a.u.)
36 | AAGGGTGTATTTATTGGTGCAATAGCGTTTTTGTTTGACCCGGAGTCACCTAGTGCAG | 8690 fluorescence intensity (a.u.)
37 | CTCGCCGCGTGCTCCTTTACTGCTCTCTGCTCGCGCAGGACGGAGTCACCTAGTGCAG | 9230 fluorescence intensity (a.u.)
38 | CTGATTCGAACGCAGCCATAGTCACTCTTTCACTCTCACTCGGAGTCACCTAGTGCAG | 11000 fluorescence intensity (a.u.)
39 | GATTTTTAGTGAATATAATGAAATTTCACAGGGGAGGGGCCGGAGTCACCTAGTGCAG | 13400 fluorescence intensity (a.u.)
40 | ACCATCTCTCTCTCTCTCTCTGCATGCATATCTTCTCCTCCGGAGTCACCTAGTGCAG | 14300 fluorescence intensity (a.u.)
41 | ATTCGTTTCGTATTTATGCCCGATATTATCCGTGCTTCTACGGAGTCACCTAGTGCAG | 9200 fluorescence intensity (a.u.)
42 | TCTCCGTTGTAATATGTTCTTTGTCCTCGATGTGTTTCCGCGGAGTCACCTAGTGCAG | 11400 fluorescence intensity (a.u.)
43 | GTACATACCCGTATTATTTATCTGTCGCTATGTAGGATTTCGGAGTCACCTAGTGCAG | 10500 fluorescence intensity (a.u.)
44 | GCAGCAGGGAGGTGGGGCGCAGGAGGAAGAAGAAGAGGGACGGAGTCACCTAGTGCAG | 13300 fluorescence intensity (a.u.)

Row | Sequence | binding signal
45 | TTATTTTGTGATTACTATCTCTCCGTTCATGTTTCTATCTCGGAGTCACCTAGTGCAG | 16400 fluorescence intensity (a.u.)
46 | TTTGACGTTTTTTCTCGCTGCTATTATCTCCAGGGTGGGGCGGAGTCACCTAGTGCAG | 17200 fluorescence intensity (a.u.)
47 | GTCCTGCTGCTTCCGCCGCCGCCACCGTCCTGCTGCTTCCCGGAGTCACCTAGTGCAG | 9500 fluorescence intensity (a.u.)
48 | ATCATCCCATCCCATCTCATCCGTCCATCCGCCAACTCATCGGAGTCACCTAGTGCAG | 12300 fluorescence intensity (a.u.)
49 | AGTGGATGAGTTTGAGTTTTAGGATTTAGTGGGGTATTATCGGAGTCACCTAGTGCAG | 15100 fluorescence intensity (a.u.)
50 | TTCCTCTTCTCTTCTCGTCTCTTGTAGTAGTATATATTTACGGAGTCACCTAGTGCAG | 8430 fluorescence intensity (a.u.)
51 | GCCGCCACCGCAACCTACCGCCGCCGCGGCAAGCCCAAGCCGGAGTCACCTAGTGCAG | 8960 fluorescence intensity (a.u.)
52 | TAACGCCGTTTACCTTTTAACAAACGTTTTACCTTTCGTTCGGAGTCACCTAGTGCAG | 10400 fluorescence intensity (a.u.)
53 | GGGAAGACGGTGGGGCGGGGACAGAGGTAGGGGAAGGAGGCGGAGTCACCTAGTGCAG | 12600 fluorescence intensity (a.u.)
54 | AGGGATAGATTGGCTTAGGGGCGGGTGGGTCTAGAGATTTCGGAGTCACCTAGTGCAG | 27000 fluorescence intensity (a.u.)
55 | GAAATGTTGGTGACGGTGGAGGATTTTGTTGTTTTAGTGTCGGAGTCACCTAGTGCAG | 9790 fluorescence intensity (a.u.)
56 | CCGCTCTCCTACTGCTCGGCCAACCAGTCATGCACACATACGGAGTCACCTAGTGCAG | 8790 fluorescence intensity (a.u.)
57 | TAATTGTCTTCGTCAGGATCTTCTGCTAATTGTTTGATTTCGGAGTCACCTAGTGCAG | 8680 fluorescence intensity (a.u.)
58 | TATTAGTGTTTTATTTTCACCGGTTAATATTTTTGTTCTTCGGAGTCACCTAGTGCAG | 8880 fluorescence intensity (a.u.)
59 | GCCTCGTCCACTCCACCACGCCGCCGAAAGCCGCAACTCTCGGAGTCACCTAGTGCAG | 9580 fluorescence intensity (a.u.)
60 | TCCCTCTGTTCAAAATGTTTGACACCGTTGACTTTTTAAGCGGAGTCACCTAGTGCAG | 20700 fluorescence intensity (a.u.)
61 | CGCGTAACCCACCCAATGTTTCACTCCTGCAGCACTTGACCGGAGTCACCTAGTGCAG | 9370 fluorescence intensity (a.u.)
62 | GATCATCTGTTCCACCCGCCACCCGCCACCCGCCACAATCCGGAGTCACCTAGTGCAG | 13200 fluorescence intensity (a.u.)
63 | ATTCTAGTAGTAGTTGTTTATCTTTGTTCTGTTGTTTCTTCGGAGTCACCTAGTGCAG | 8520 fluorescence intensity (a.u.)
64 | ACCCACTGATCACGAAATCCACACACTGGCCACATCCAAACGGAGTCACCTAGTGCAG | 8340 fluorescence intensity (a.u.)
